Source: PubChem BioAssay
Most compounds without a hit are left out; they make up all but 1.2% or so of the library.
MRP resist rev – reversal of MRP1-mediated doxorubicin resistance, primary screen, H69AR cells, doxorubicin co-treatment; H69AR cells + 2 uM doxorubicin, CellTiter-Glo, 72 h; differential viability (reversal), % at 10 µM; 0.04% of 85,000 active;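 active = viability drop by adding the cancer drug above about 55%, with treated viability meeting a 40% cutoff, limit read from the data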;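 also: viability without doxorubicin minus viability with 2 µM doxorubicin for each compound; larger differential means the compound sensitizes cells more to doxorubicin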
CD11b adhes inh – inhibitors of CD11b/CD18 adhesion to fibrinogen, primary screen, K562 cells, luminescence. 0.54% of 93,000 active. Integrin beta-2 (Homo sapiens) + Integrin alpha-M (Homo sapiens), P05107+P11215. inhibition, % at 10 µM. ATPlite luminescence; Mn2+ added to activate the integrin;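 active = primary inhibition of 50% or more at 10 µM, then 40% or more on retest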
Target sequence (P05107 whole entry, looked up, other chains not shown): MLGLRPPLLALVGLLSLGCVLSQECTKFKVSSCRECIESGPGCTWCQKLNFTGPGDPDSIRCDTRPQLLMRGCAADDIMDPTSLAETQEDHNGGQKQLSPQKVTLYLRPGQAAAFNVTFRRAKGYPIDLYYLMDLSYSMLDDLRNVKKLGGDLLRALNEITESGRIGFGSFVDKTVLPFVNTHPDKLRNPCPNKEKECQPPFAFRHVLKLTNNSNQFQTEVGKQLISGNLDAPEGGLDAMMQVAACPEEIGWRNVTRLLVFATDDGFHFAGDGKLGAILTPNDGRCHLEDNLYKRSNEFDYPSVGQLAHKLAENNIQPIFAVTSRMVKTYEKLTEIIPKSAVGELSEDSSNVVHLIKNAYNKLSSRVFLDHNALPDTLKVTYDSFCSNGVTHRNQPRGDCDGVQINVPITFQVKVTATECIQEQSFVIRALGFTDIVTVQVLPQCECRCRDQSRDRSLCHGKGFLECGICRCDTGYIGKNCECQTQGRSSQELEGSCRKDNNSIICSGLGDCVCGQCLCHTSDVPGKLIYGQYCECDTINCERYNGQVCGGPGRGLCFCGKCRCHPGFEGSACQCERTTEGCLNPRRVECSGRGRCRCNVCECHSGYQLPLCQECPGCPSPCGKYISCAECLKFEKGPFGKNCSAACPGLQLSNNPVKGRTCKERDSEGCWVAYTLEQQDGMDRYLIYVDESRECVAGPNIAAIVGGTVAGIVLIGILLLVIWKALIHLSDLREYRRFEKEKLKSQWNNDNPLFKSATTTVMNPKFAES
Phagocytosis inh – inhibitors of macrophage phagocytosis, primary screen, imaging, J774A.1 cells, IgG beads; inhibition, % at 5 µM; AID 1029, 2008; 0.07% of 110,000 active; J774A.1 macrophage IgG-bead phagocytosis;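 active = inhibition above the mean of the plate negative controls plus 5 SD, cut at about 13% in these data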;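 also: phagocytic index as fraction of beads internalized from green versus red external bead signal; plate controls were DMSO negative control for no effect and cytochalasin-D positive control for full effect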
Smad3 FoxH1 inh – Smad3/FoxH1 peptide binding inhibitors, primary screen, biochemical, TR-FRET; TR-FRET Smad3/Dy647-FoxH1 peptide binding, europium anti-His; 0.29% of 88,000 active; Mothers against decapentaplegic homolog 3 (Homo sapiens), P84022; inhibition, % at 25 µM;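 active = compounds that reduce the energy-transfer binding signal between the protein and its labelled peptide by more than half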;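 also: 0% = Smad3 plus labelled peptide maximal FRET and 100% = peptide-only background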
CD11b adhes enh – enhancers of CD11b/CD18 adhesion to fibrinogen, primary screen, K562 cells, luminescence. 0.07% of 93,000 active. AID 1499, 2009. ATPlite luminescence. Integrin beta-2 (Homo sapiens) + Integrin alpha-M (Homo sapiens), P05107+P11215. activation, % at 10 µM;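 active = 10 µM primary screen giving 50% or more activity, confirmed by 40% or more on retest at that dose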
MRP-1 activ – H69AR viability gain despite doxorubicin, primary screen, MRP-1 activator project, H69AR cells, CellTiter-Glo; viability rescue; 0.61% of 140,000 active; viability increase, % at 10 µM;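 active = viability gain under doxorubicin at or above a set limit, the compound median plus 3 SD, cut at about 4.7% in these data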;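 also: MRP-1 overexpressing cells given doxorubicin 25 µM after compound pretreatment; 18-22 h compound pretreatment then 72 h with doxorubicin before readout; 0% = doxorubicin-only wells and 100% = vehicle-treated cells without doxorubicin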
Active calls of the source: *; x = no result shown; [ ] = another dose, or the depositor's remark.

SMILES | MRP resist rev | CD11b adhes inh | Phagocytosis inh | Smad3 FoxH1 inh | CD11b adhes enh | MRP-1 activ
Cn1c(=O)n(C/C=C/c2ccccc2)c(=O)c2c1nc1n2CCCN1c1ccc(F)cc1 | 4 | 12 | 0 | 14 | -1 | 5.3*
CCc1nnc(NC(=O)CCC(=O)N2CCN(Cc3ccccc3)CC2)s1 | 9 | 16 | 0 | -3 | 0 | -1
Cc1ccc(S(=O)(=O)NCCc2ccncc2)cc1 | 8 | -46 | -2 | 0 | 7 | 0
Oc1ccc(Cc2nccc3cc(O)c(O)cc23)cc1O | x | x | x | 89* | x | x
COc1ccc(-c2cn(-c3ccc(OC)cc3)c3[n+]2-c2ccccc2CC3)cc1 | x | 84* | -7 | x | -3 | -3
Cn1c(=O)c2c(nc(N3CCCCCC3)n2Cc2cccc3ccccc23)n(C)c1=O | 64* | -19 | 0 | -9 | 1 | -6
Cc1ccc(S(=O)(=O)N(C(=O)c2ccncc2)c2ccc(OC(=O)c3ccncc3)c3ccccc23)c(C)c1 | x | 72* | -2 | x | -1 | 2
COc1ccc2cc(C(=O)CCC(=O)O)ccc2c1 | x | x | x | 0 | x | x
COc1ccc(CNC(=S)NCc2ccc(OC(C)C)cc2)cc1 | x | x | -4 | x | x | 0
CCOC(=O)C(C)(C)Sc1nc2c(cnn2-c2ccc(Cl)cc2)c(=O)[nH]1 | -3 | -9 | 163*[fluoresces] | 8 | -1 | -1
CCc1nnc(NC(=O)CCC(=O)N2CCN(c3ccccn3)CC2)s1 | 5 | x | x | -5 | x | 2
COc1cccc(C2C(C(=O)Nc3nc4ccccc4s3)=C(C)NC3=C2C(=O)CC(C)(C)C3)c1OC (stereo unspecified) | x | -7 | 2 | x | -4 | 7.9*
C/C(=N\NC(=O)c1ccc(Cn2cc([N+](=O)[O-])cn2)o1)c1cccc(NC(=O)c2cccnc2)c1 | x | x | -2 | x | x | 20*
COC(=O)/C(=C(/F)Sc1cc(C)c(O)c(C)c1)C(F)(F)F | 1 | 55* | 1 | 15 | -7 | -1
CCOC(=O)N1CCC(Nc2c(Nc3ccc(C)c(C)c3)c(=O)c2=O)CC1 | 65* | -27 | 0 | 3 | 8 | -5
Cc1ccc(S(=O)(=O)OC2CCN(C)CC2)cc1 | x | x | x | 14 | x | x
Nc1ccc(CC2SC(=O)NC2=O)cc1 (stereo unspecified) | 13 | -2 | -1 | 1 | -4 | 9.4*
COC(=O)[C@H]1[C@@H]2C[C@H]3c4[nH]c5ccccc5c4CCN3C[C@H]2CC[C@@H]1O | x | x | x | 0 | x | x
O=C(O)CCCC(=O)Nc1cccc2cccnc12 | x | -2 | 0 | x | -1 | -1
CCOP(=O)(OCC)C(NC(=O)Nc1ccc(Cl)cc1)C(=O)N(CC)CC (stereo unspecified) | x | -20 | -15 | x | -4 | 8.9*
Cc1ccc(C)c(N2CCN(C(=O)Cc3ccc(-n4c(=O)[nH]c5ccsc5c4=O)cc3)CC2)c1 | x | x | -6 | x | x | 9.6*
N#Cc1c(-c2ccccc2)nc(-c2ccccc2)[nH]c1=O | x | 52* | 3 | x | -4 | -3
CCCCn1nnc(NC(=S)NC(=O)c2cccs2)n1 | x | -16 | -9 | x | 4 | 8.8*
Nc1ccn([C@H]2O[C@H](CO)[C@@H]3[O][Sn]([c]4ccccc4)([c]4ccccc4)[O][C@@H]32)c(=O)n1 | x | x | x | 7 | x | x
COc1ccc2oc(=O)c(-c3ccccc3C(=O)N3CCOCC3)cc2c1 | x | x | x | x | x | -2
SMILES | MRP resist rev | CD11b adhes inh | Phagocytosis inh | Smad3 FoxH1 inh | CD11b adhes enh | MRP-1 activ
Cc1ccc(NS(=O)(=O)c2cccc(C(=O)NCCc3c[nH]c4ccccc34)c2)c(C)c1 | x | 37 | -13 | x | -3 | 0
N#CC1=C(N)Oc2c(O)cc3ccccc3c2C1c1ccsc1 (stereo unspecified) | x | 70* | -9 | x | -3 | -4
CCN(CC)CCN(Cc1cc2cc(C)ccc2[nH]c1=O)C(=S)NCc1ccco1 | x | x | -5 | x | x | -4
O=C(O)c1cc2c(cc1S(=O)(=O)O)[C@@H]1[C@@H]([C@H]3[C@H]2[C@]2(Cl)C(Cl)=C(Cl)[C@@]3(Cl)C2(Cl)Cl)[C@]2(Cl)C(Cl)=C(Cl)[C@@]1(Cl)C2(Cl)Cl | x | x | x | 32 | x | x
N#CCSc1nc2cc(C(=O)N3CCC(C(N)=O)CC3)ccc2c2nc3ccccc3n12 | -22 | 0 | 0 | 4 | -3 | 6.1*
CN=C1NN=C(c2cc(C)n(-c3c(C)n(C)n(-c4ccccc4)c3=O)c2C)CS1 | x | x | -3 | x | x | 0
O=C(NCCc1ccc2c(c1)OCCO2)c1cccc(F)c1 | x | x | -6 | x | x | 0
Cc1ccc(O)c(Sc2cc(C)ccc2O)c1 | -15 | 29 | -3 | -4 | 0 | -5
CCC(=NC(C)c1ccccc1)c1c(O)n(C)c(=O)n(C)c1=O (stereo unspecified) | -5 | 71* | x | -9 | -5 | 0
O=C(C(c1ccccc1)c1ccccc1)N1CCN(CCN2C(=O)c3cccc4cccc(c34)C2=O)CC1 | x | 5 | -11 | x | 13 | 2
CC(C)C1Cc2c(sc3[nH]c(=S)n(Cc4ccccc4)c(=O)c23)CO1 (stereo unspecified) | -20 | 53* | 0 | -4 | -6 | -1
C/C(=N\NC(=O)c1ccc(Cn2cc(Br)cn2)o1)c1cccc(NC(=O)C(C)(C)C)c1 | x | x | -3 | x | x | 0
Cc1cccc(N2CN(Cc3ccco3)CNC2=S)c1C | x | 12 | -11 | x | -2 | -3
Cc1cc(O)c(-c2cc(O)c(C)cc2O)cc1O | x | x | x | 83* | x | x
COc1cccc(S(=O)(=O)NCc2ccc(C(=O)Nc3cccc(Cl)c3)cc2)c1 | x | 55* | -2 | x | 1 | 0
N#CCSc1nc2cc(C(=O)N3CCCC3)ccc2c(=O)n1Cc1ccccc1 | x | -9 | x | x | 2 | -1
Cc1cccc(-c2noc(CCCOc3ccc(Cl)cc3Cl)n2)c1 | 25 | 99* | 0 | 2 | -9 | 1
Cc1ccc(S(=O)(=O)N2CCCC(c3nc(-c4ccc(C)o4)no3)C2)cc1 (stereo unspecified) | 17 | 2 | -2 | -11 | -2 | 0
c1ccc(CN2COc3c(ccc4c5c(ccc34)CN(Cc3ccccc3)CO5)C2)cc1 | x | x | x | 47 | x | x
CC(C)Cn1c2c(c(O)c(C(=O)Nc3ncccc3O)c1=O)CCCC2 | -14 | x | 0 | 6 | x | 1
O=C(CN1CCN(Cc2ccc(Cl)cc2)C1=O)NCCCN1CCN(c2ccc(F)cc2)CC1 | -3 | 57* | 0 | 6 | -4 | 0
C=CCn1c(=O)c2c(C)c(C)sc2n2c(Nc3ccc(OC)cc3)nnc12 | 6 | 12 | -3 | -7 | -3 | 7.7*
COc1cccc(CNC(=O)c2cc3oc4ccccc4c3n2C)c1OC | -10 | -21 | 0 | -13 | 0 | 0
CC(C)(C)c1cc(C(c2cccnc2)N2CCN(CCO)CC2)cc(C(C)(C)C)c1O (stereo unspecified) | 1 | 52* | 0 | 2 | -6 | -6
